# Paper PMC4336329 (PLoS ONE, 2015)
# The campaign covered roughly 310,000 compounds. About 14,000 (4.5%) showed an effect of 50% or more. Effects have a minus sign here. What follows is part of a selection rich in strong results, with near analogues and random picks from the rest.
# Target: human ether-à-go-go-related gene (hERG) potassium channel (human, UniProt Q12809)
# Assay: primary screen, population patch clamp on CHO cells stably expressing hERG; higher = less effect of the substance
# 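Note: peak tail current of the secondary pulse compared with the same well before compound.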
# Chain of human ether-à-go-go-related gene (hERG) potassium channel (Q12809 whole entry, looked up): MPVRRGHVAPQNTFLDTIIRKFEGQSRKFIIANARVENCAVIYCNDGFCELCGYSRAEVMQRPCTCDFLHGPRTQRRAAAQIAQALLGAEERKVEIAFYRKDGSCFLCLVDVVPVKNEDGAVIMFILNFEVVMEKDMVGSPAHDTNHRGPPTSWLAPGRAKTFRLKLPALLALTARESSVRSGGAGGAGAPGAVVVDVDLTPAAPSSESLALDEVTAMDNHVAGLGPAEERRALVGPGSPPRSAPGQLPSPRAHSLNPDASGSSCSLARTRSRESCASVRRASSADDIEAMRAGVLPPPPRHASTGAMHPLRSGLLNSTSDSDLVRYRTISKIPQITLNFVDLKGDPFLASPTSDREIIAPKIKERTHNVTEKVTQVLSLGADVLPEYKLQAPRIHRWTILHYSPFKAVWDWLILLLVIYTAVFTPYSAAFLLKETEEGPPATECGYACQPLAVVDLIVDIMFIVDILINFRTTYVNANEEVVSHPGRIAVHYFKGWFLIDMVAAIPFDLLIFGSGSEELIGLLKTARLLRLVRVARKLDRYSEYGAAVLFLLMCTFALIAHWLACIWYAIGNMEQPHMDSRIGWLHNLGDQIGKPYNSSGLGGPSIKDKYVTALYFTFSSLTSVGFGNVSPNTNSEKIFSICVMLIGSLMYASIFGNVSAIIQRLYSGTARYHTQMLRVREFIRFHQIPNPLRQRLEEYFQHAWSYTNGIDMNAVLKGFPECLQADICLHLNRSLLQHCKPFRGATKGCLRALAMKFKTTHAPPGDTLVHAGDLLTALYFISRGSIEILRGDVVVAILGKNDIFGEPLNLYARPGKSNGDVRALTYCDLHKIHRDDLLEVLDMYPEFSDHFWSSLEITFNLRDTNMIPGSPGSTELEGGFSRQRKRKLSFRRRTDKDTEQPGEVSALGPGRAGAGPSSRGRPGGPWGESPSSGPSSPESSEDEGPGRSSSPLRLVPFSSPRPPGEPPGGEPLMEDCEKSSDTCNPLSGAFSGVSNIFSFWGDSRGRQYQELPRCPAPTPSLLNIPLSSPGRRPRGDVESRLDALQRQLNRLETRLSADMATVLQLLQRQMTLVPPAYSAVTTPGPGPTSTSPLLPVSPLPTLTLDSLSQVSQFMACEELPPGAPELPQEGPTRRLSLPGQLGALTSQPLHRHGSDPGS
row,Compound,"hERG current change (%, negative = inhibition) at 10uM [%]"
1,COc1ccc(C(=O)C2CCN(CC(=O)NCc3ccccc3)CC2)cc1,-46.3
2,O=C(Nc1ccccc1Oc1cccnc1)C1CCCN(Cc2ccccc2O)C1 (stereo not drawn),-57.2
3,CCOC(=O)c1ccc(S(=O)(=O)N2CCN(CC(O)COc3ccc(C#N)cc3)CC2)cc1.O=C(O)C(=O)O (stereo not drawn),-63.2
4,Cc1cc(C(=O)Nc2ccccc2N2CCOCC2)c2ccccc2n1,-15.5
5,CCOC(=O)C1CCN(S(=O)(=O)c2cccc(-c3cn4cc(C)ccc4n3)c2)CC1,-3.7
6,Cc1c(C)n(C)c2ccc(C(=O)NCCCN3CCOCC3)cc12,10.8
7,Cc1ccc(CNc2nc(C)nc3sc4c(c23)CCC4)cc1,-4.22
8,Cc1ccc(Nc2nc(COC(=O)C3CC3)cs2)cc1,-13.1
9,COc1ccc(-n2c(CN3CCN(c4ccccc4)CC3)nc3ccc([N+](=O)[O-])cc3c2=O)c(OC)c1,-10.8
10,CCOC(=O)c1ccc(-n2c(CN3CCN(CCO)CC3)nc3ccc([N+](=O)[O-])cc3c2=O)cc1,-25.1
11,O=c1[nH]c(CN2CCN(Cc3ccc4c(c3)OCO4)CC2)nc2ccccc12,-58.9
12,CN(C)S(=O)(=O)c1cccc(COc2ccccc2C(=O)Nc2ccccc2)c1,-14.4
13,O=C(Nc1ncccn1)C1=C(O)c2ccccc2S(=O)(=O)N1Cc1ccccc1,22.8
14,COc1ccc(/C=N/OC(=O)Nc2ccccc2)cc1[N+](=O)[O-],-58.4
15,COCCCn1c(N)c(C(=O)OC(C)COC)c2nc3ccccc3nc21 (stereo not drawn),0.737
16,COc1ccc(C(=O)N2CCN(Cc3cn[nH]c3-c3ccc(OC)cc3F)CC2)cc1,-38.3
17,CN(C)S(=O)(=O)c1cccc(NC(=O)CNC2CCCCC2)c1.O=C(O)C(=O)O,5.24
18,COc1cc(Br)cc(/C=C/c2ccc3cccc(O)c3n2)c1OC,11.4
19,Cc1ccc(S(=O)(=O)N/N=C/c2ccc(OCC(=O)Nc3ccccc3Cl)cc2)cc1,1.73
20,CN(Cc1ccccc1)C(=S)Nc1ccc(OC(F)F)cc1,-21.2
21,COc1ccc(Oc2c(C)oc3c(CN(C)C)c(O)ccc3c2=O)cc1,-1.88
22,O=C(Nc1ccc(CN2CCOCC2)cc1)c1ccc(-c2cccc([N+](=O)[O-])c2)o1,-48.3
23,CC(C)NC(=O)c1ccccc1NC(=O)C1CC(=O)N(C(C)C)C1 (stereo not drawn),42.9
24,COc1cccc(CNC(=O)CCNC(=O)N2CCn3c2nc2ccccc23)c1,-3.38
